# Screening data (PubChem BioAssay)
# Shown is part of a subset that was picked to be rich in hits.
# BLM helicase inh – qHTS Assay for Inhibitors of Bloom's syndrome helicase (BLM); RecQ-like DNA helicase BLM (Homo sapiens), P54132; recombinant BLM DNA unwinding, fluorescence dequenching; Potency, µM (series often up to 56.1 µM), for inactives: top-dose activity change, negative = inhibition, hits mostly inhibitors; actives 0.2% (n = 350,000);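 note: plate controls were vehicle for no effect and no enzyme for full effect; nearly all actives have a fitted effect of over 35% in size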
# Target sequence (P54132 whole entry, looked up): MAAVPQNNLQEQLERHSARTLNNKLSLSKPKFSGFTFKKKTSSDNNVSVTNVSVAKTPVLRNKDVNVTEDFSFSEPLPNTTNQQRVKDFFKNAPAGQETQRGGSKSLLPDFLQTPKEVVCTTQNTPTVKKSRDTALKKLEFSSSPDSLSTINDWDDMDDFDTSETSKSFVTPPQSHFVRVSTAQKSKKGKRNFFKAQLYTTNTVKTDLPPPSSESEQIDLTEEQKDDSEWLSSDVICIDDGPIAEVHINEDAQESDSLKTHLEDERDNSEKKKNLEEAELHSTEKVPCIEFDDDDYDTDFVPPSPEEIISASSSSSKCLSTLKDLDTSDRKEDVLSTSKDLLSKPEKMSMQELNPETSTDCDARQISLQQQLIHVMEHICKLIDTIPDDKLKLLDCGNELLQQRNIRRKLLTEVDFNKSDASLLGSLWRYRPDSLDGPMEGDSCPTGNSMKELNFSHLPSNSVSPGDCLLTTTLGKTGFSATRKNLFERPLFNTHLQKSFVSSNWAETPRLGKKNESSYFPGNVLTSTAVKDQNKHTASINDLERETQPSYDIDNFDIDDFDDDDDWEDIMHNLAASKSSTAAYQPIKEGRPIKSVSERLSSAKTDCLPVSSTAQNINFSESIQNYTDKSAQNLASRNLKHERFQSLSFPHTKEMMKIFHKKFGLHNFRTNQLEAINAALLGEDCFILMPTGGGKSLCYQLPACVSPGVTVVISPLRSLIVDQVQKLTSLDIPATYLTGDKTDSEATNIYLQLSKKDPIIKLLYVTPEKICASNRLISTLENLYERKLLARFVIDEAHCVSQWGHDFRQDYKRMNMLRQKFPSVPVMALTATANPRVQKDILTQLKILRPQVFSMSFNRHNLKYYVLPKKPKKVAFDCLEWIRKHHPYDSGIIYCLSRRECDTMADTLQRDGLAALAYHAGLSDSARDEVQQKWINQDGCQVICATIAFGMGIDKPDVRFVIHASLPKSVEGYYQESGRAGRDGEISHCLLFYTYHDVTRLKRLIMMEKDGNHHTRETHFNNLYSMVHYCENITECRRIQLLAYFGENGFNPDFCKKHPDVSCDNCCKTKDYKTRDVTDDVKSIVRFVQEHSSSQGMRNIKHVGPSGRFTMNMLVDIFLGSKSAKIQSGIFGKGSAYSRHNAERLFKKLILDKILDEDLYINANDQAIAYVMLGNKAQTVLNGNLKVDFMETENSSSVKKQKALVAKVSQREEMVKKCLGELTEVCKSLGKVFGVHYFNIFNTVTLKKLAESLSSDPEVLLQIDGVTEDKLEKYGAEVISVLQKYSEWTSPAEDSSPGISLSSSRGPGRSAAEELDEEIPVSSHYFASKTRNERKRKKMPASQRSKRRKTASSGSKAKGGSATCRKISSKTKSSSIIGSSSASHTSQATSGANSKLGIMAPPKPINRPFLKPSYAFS
# APE1 inh – qHTS Assay for Inhibitors of the Human Apurinic/apyrimidinic Endonuclease 1 (APE1) | recombinant APE1, TAMRA/BHQ-2 abasic DNA cleavage fluorescence | Potency, µM (titrated, usually from 65.8 µM), for the others: top-dose activity change, negative = inhibition, actives largely listed as inhibitors | actives 0.35% (n = 350,000) | AID 2517, 2012;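 note: plate controls were vehicle for no effect and reference inhibitor for full effect; nearly all actives have a fitted effect of over 55% in size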
#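 Endonuclease cleavage of a quenched abasic-site DNA duplex (50 nM) by APE1 (0.75 nM) was tracked by TAMRA dequenching. Compounds were preincubated with enzyme 15 min at room temperature; data normalized to buffer-only and DMSO wells plus NSC13755 control.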
# RECQ1 helicase – qHTS Assay for Inhibitors of RecQ-Like Dna Helicase 1 (RECQ1). ATP-dependent DNA helicase Q1 (Homo sapiens), P46063. RECQ1 DNA unwinding, red fluorescence kinetic read. Potency, µM (series often up to 57.3 µM), for inactives: at the highest dose activity, negative = inhibition, most hits filed as inhibitors. actives 0.54% (n = 240,000). AID 2549, 2010;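 note: plate controls were vehicle for no effect and no enzyme for full effect; nearly all actives have a fitted effect of over 30% in size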
#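 50 nM RECQ1T1 preincubated 15 min with compound in Tris pH 8.0 buffer with MgCl2, DTT, Tween-20 and 2.5 ug/ml poly(dI-dC); started with 200 nM TAMRA/BHQ-2 forked duplex and 2 mM ATP. Unwinding read as fluorescence (525/598 nm), two reads 2 h apart.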
# KDM4E inh – qHTS Assay for Inhibitors of Human Jumonji Domain Containing 2E (JMJD2E); Potency, µM (titrated, usually from 57.1 µM), for the others: at the highest dose activity change, negative = inhibition, actives largely listed as inhibitors; Lysine-specific demethylase 4E (Homo sapiens), B2RXH2; actives 1.6% (n = 230,000); JMJD2E catalytic domain, FDH-coupled NADH fluorescence (FDH is formaldehyde dehydrogenase);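 note: 0% = wells with enzyme and -100% = buffer wells without enzyme; nearly all actives have a fitted effect of over 50% in size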
# TDP1 block – qHTS Assay for Inhibitors of Tyrosyl-DNA Phosphodiesterase (TDP1). recombinant TDP1, AlphaScreen DNA substrate cleavage. AID 485290, 2010. Potency, µM (titrated, usually from 130 µM), for the others: at the top dose activity change, negative = inhibition, actives largely listed as inhibitors. Tyrosyl-DNA phosphodiesterase 1 (Homo sapiens), Q9NUW8. actives 0.28% (n = 350,000); note: nearly all actives have a fitted effect of over 40% in size
#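 Recombinant E. coli-expressed Tdp1 (1 nM) preincubated with compound 15 min at RT, then 5'-biotin/3'-phosphotyrosine-FITC DNA substrate (15 nM) added for 5 min. AlphaScreen beads (10 ug/ml) added, 10 min RT; tyrosine-FITC cleavage read as signal loss.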
# GCN5L2 inh – qHTS Assay for Inhibitors of GCN5L2; Histone acetyltransferase KAT2A (Homo sapiens), Q92830; GCN5L2 HAT assay, ThioGlo1 CoA-SH fluorescence; Potency, µM (highest dose often 58.9 µM), for the others: at the top dose activity change, negative = inhibition, actives largely listed as inhibitors; actives 0.21% (n = 390,000); AID 504327, 2011
#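 ThioGlo1-coupled HAT assay: 20nM GCN5L2, 70uM acetyl-CoA, 75uM H3(1-25) peptide, pH 7.5. Fluorescence read at 340/540nm at start and after 20 min at room temperature.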
# * = called active by the depositor; i = inactive; u = inconclusive; x = not tested or not shown; ! = not confirmed by another sample; [ ] = dose if it differs, or a comment. Unless noted, calls come from the whole dose curve; as a rule, active = well fitted curve in the direction sought with a large enough effect; inconclusive = small, poorly fitted or top-dose-only effect, or another doubt; inactive = no such curve, though single readings can be large; an effect the other way counts as inactive or inconclusive. Unless noted, % is set by controls: 0 for no effect and ±100 for the full control effect; potency is the fitted concentration of half-maximal effect.
SMILES,BLM helicase inh,APE1 inh,RECQ1 helicase,KDM4E inh,TDP1 block,GCN5L2 inh
O=C(O)/C=C/c1ccc([N+](=O)[O-])o1,-6%,u,i,-2%,32µM*,-8%
CCOc1nc(-c2ccc(C)cc2)ccc1-c1noc(-c2cccnc2)n1,0%,u,-4%,4.5µM*,-4%,3%
O=[N+]([O-])c1cc(CN2CCCC2)c2cccnc2c1O,u,3.5µM*,u,20µM*,3.5µM*,-26%
COc1cc(/C=C2\SC(=Nc3ccc(Cl)c(C(=O)O)c3)NC2=O)c(Br)c(Br)c1O,-3%,u,x,x,8.9µM*,u
COc1ccc(OCC(=O)OCC(=O)NC2CCCCC2C)cc1 (stereo unspecified),x,0%,x,x,-1%,-6%
CN(C)c1ccc(C(=C2C=CC(=[N+](C)C)C=C2)c2ccc(N(C)C)cc2)cc1,22µM*!,u,10µM*,u,20%,-20%
Cc1cccc(NC(=O)N(C)Cc2cccs2)c1,-5%,-1%,i,-3%,4%,32µM*
COC(=O)C1=C(C)NC(=O)/C1=C\c1cc(C)n(-c2cccc(C)c2)c1C,-9%,-2%,-24%,-12%,10%,-14%
COc1ccc2c(c1OC)C(=O)OC2CC(=O)c1ccc(O)cc1 (stereo unspecified),0%,-4%,-1%,-1%,3%,-9%
c1ccc2c(Nc3nc4c(s3)CCCC4)cccc2c1,-12%,16%,i,u,10%,-13%
N#CN1CCC(NC(=O)c2cccc(C(F)(F)F)c2)CC1,x,x,x,x,0%,x
Cc1cc(/C=C2/C(=N)N3C(=NC2=O)SN=C3S(C)(=O)=O)c(C)n1-c1ccc(F)cc1,-5%,-7%,-5%,32µM*,7%,-22%
CCOC(=O)N1CCN(C(=O)CSCC(=O)Nc2nc(-c3ccc(-c4ccccc4)cc3)cs2)CC1,-7%,2%,13%,35µM*,9%,0%
CC[C@H](C)[C@H](NC(=O)[C@H](Cc1ccc(O)cc1)NC(=O)[C@H](CCCNC(=N)N)NC(=O)[C@H](CCCNC(=N)N)NC(=O)[C@H](CC(C)C)NC(=O)[C@H](CCC(N)=O)NC(=O)[C@@H](NC(=O)[C@H](CCC(=O)O)NC(=O)[C@H](Cc1ccc(O)cc1)NC(=O)[C@H](CCC(N)=O)NC(=O)[C@H](C)NC(=O)[C@H](CCCNC(=N)N)NC(=O)[C@H](CCC(N)=O)NC(=O)[C@H](CCC(=O)O)NC(=O)[C@H](Cc1cnc[nH]1)NC(=O)[C@@H](NC(=O)[C@H](C)NC(=O)[C@H](Cc1ccc(O)cc1)NC(=O)[C@H](CC(=O)O)NC(=O)CNC(=O)[C@@H]1CCCN1C(=O)[C@H](Cc1ccc(O)cc1)NC(=O)[C@H](CCSC)NC(=O)[C@@H]1CCCN1C(=O)[C@H](CCC(=O)O)NC(=O)[C@H](CC(C)C)NC(=O)[C@@H]1CCCN1C(=O)[C@H](C)N)[C@@H](C)O)[C@@H](C)O)C(=O)N[C@@H](CC(N)=O)C(=O)N[C@H](C(=O)N[C@@H](CC(C)C)C(=O)N[C@H](C(=O)N[C@@H](CCCNC(=N)N)C(=O)N1CCC[C@H]1C(=O)N[C@@H](CCCNC(=N)N)C(=O)N[C@@H](Cc1ccc(O)cc1)C(N)=O)[C@@H](C)O)[C@@H](C)O,4%,3%,-1%,x,8%,45%
Cc1ccc(C(=O)NCCc2ccc(Cl)cc2)cc1-n1c(C)nc2cccnc21,1%,x,x,x,3%,1%
COc1cc(OC)cc(C(=O)NCC(=O)OCC(=O)c2cc(C)n(Cc3ccco3)c2C)c1,-13%,-3%,-19%,1%,6%,-9%
Cc1cnc(CNc2cc(-c3ccccc3C(F)(F)F)ncn2)cn1,-1%,2%,-8%,x,x,-14%
COCCN1C(=O)C(CC(=O)Nc2ccccc2)SC1=Nc1ccc(OC)cc1 (stereo unspecified),-4%,-2%,-13%,11%,3%,0%
Nc1nc(NCc2ccc(F)cc2)c2[nH]cnc2n1,x,x,x,x,2%,x
O=C(Cc1ccc(Cl)cc1)SCc1ccccc1,x,-5%,x,x,32µM*,-5%
CC(=O)c1cc(-c2ccccc2)n(CCC(=O)Nc2ccc(C(C)C)cc2)c1C,-11%,x,x,x,7%,-5%
O=C(OCC(=O)N1CCCC1=O)c1nc(Cl)c(Cl)c(Cl)c1Cl,-15%,u,x,x,45µM*,-9%
O=C(N/N=C/c1sc2ccccc2c1O)c1cccc2ccccc12,-6%,u,-9%,25µM*,8%,-5%
COc1ccccc1CNC(=O)c1ccc(-c2nc(CS(=O)c3ccc(C)cc3)c(C)o2)cc1 (stereo unspecified),-9%,x,x,x,14%,-8%
COc1cccc(C2c3c(ncn(-c4cccc(C)c4)c3=N)Oc3ccc4ccccc4c32)c1 (stereo unspecified),x,x,x,x,4%,x
SMILES,BLM helicase inh,APE1 inh,RECQ1 helicase,KDM4E inh,TDP1 block,GCN5L2 inh
CC(C)CC1NC(=O)C(CCCN)NC(=O)C(C(C)C)NC(=O)C2CCCN2C(=O)C(Cc2ccccc2)NC(=O)C(CC(C)C)NC(=O)C(CCCN)NC(=O)C(C(C)C)NC(=O)C2CCCN2C(=O)C(Cc2ccccc2)NC1=O (stereo unspecified),-6%,x,i,25µM*,8%,-29%
CCOc1ccccc1N(C)C(=O)c1cc(S(=O)(=O)NCc2ccc(C)cc2)ccc1F,-5%,x,x,x,3%,-1%
COc1ccc(C2=NS(=O)(=O)N(C)C(C(=O)Nc3cc(C)ccc3O)=C2)cc1OC,-9%,-1%,x,x,6%,35µM*!
O=C(Nc1ccc(S(=O)(=O)Nc2ncccn2)cc1)c1ccc2ncsc2c1,7%,4%,7%,3.2µM*,-3%,3%
CC1=CC(C)(C)N(C(=O)CSc2nnc(N)s2)c2c(C)cc(C)cc21,-4%,0%,-12%,10%,3%,4µM*
O=C(Oc1cccc(/C=N/Nc2nc(Nc3ccccc3)nc(N3CCOCC3)n2)c1)c1ccco1,-7%,7%,22µM*,2%,5%,-11%
O=C(Cn1c2[n+](c3ccc(C(F)(F)F)cc31)CCCCC2)Nc1ccc(Br)cc1,-1%,0%,-4%,-29%,7%,-5%
CC(=O)NCCCC[C@H](NC(=O)OC(C)(C)C)C(=O)Nc1ccc2c(C(F)(F)F)cc(=O)oc2c1,-4%,4%,-6%,x,1%,u
CC(CNC(=O)c1ccc2c(c1)nc1n2CCCCC1)c1ccccc1 (stereo unspecified),-4%,x,x,x,11%,2%
O=C(Cn1cc[n+](CC(=O)c2ccccc2)c1)c1ccccc1,0%,-1%,22µM*,0%,9%,0%
O=P(c1ccccc1)(c1ccccc1)c1nc(-c2ccccc2)oc1N1CCOCC1,-5%,12%,2%,u,x,-9%
COc1ccc(Cl)cc1Nc1nnc(-c2ccncc2)s1,-6%,8.4µM*,x,x,x,u
Cc1cccc(-n2c(-c3ccncc3)n[nH]c2=S)c1C,0%,20%,i,7%,18µM*,-11%
O=C(OCCCOC(=O)c1ccccc1O)c1ccccc1O,-7%,15%,x,x,18µM*,-6%
O=C(COc1ccc(Cl)cc1Cl)NC(=O)c1ccccc1,-1%,23%,x,x,2%,-2%
CCOC(=O)c1ccccc1NC(=O)Cn1c(=O)n(CCCC(=O)NCc2ccc3c(c2)OCO3)c(=O)c2ccccc21,-15%,x,x,x,-2%,-5%
CCOc1ccc(C2=C(C(=O)CC)Sc3nncn3N2C(=O)CC)cc1,-9%,x,x,x,3%,-5%
CCN1C/C(=C/c2cccs2)c2nc3ccccc3c(C(=O)O)c2C1,-10%,1%,11%,25µM*,7%,-9%
COc1cccc(/C=N/Nc2ncnc(Cl)c2N)c1O,-12%,-4%,-3%,25µM*,11%,-4%
